NS1 inh: qHTS Assay for Inhibitors of Influenza NS1 Protein Function; Potency, µM (titrated, usually from 46.1 µM), for inactives: at the highest dose activity, positive = more growth; 270,000 tested, 0.4% active; AID 2326, 2010; also: potency is read from the fitted curve at half-maximal effect; actives are rising curves; nearly all actives have a fitted effect of over 50% in size
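Growth recovery, yeast-based: influenza A NS1 expressed in S. cerevisiae causes slow growth, and suppressors are detected by OD600. The parent strain without NS1 is used as positive control.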
Cycloheximide cs: Cycloheximide Counterscreen for Small Molecule Inhibitors of Shiga Toxin; cell reporter, cycloheximide protein synthesis inhibition counterscreen; max response, %; 300,000 tested, 12% active; in the data active = max response mostly above about 13%, no sharp cut-off; inactive = mostly below about 14%; also: read at 38.3 µM for the half of the compounds with a filed dose; 0% is about no effect
SARS PLP yeast: qHTS of Yeast-based Assay for SARS-CoV PLP | S. cerevisiae expressing SARS-CoV PLpro, growth rescue | Potency, µM (highest dose often 32.9 µM), inactives show at the highest dose activity, positive = growth rescue, most hits filed as activators | 330,000 tested, 0.19% active | AID 485353, 2010; also: potency is read from the fitted curve at half-maximal effect; 0% is about no effect; nearly all actives have a fitted effect of over 55% in size
Shiga inhibitor: A qHTS for Small Molecule Inhibitors of Shiga Toxin; inhibition, % at 38.7 µM; Vero cells, Shiga toxin protein synthesis inhibition reporter; 290,000 tested, 9.2% active; AID 2315, 2010; in the data active = inhibition mostly above about 28%, no sharp cut-off; inactive = mostly below about 43%; also: 0% is about no effect
TbPYK inhibitor: qHTS of Trypanosoma Brucei Inhibitors; TbPYK enzyme, Kinase-Glo Plus ATP luminescence, 45 min; Potency, µM (highest dose often 76.8 µM), inactives show at the highest dose activity, negative = inhibition, usual class: inhibitors; pyruvate kinase (Trypanosoma brucei), Q57TT1; 410,000 tested, 0.12% active; active = well fitted curve in the direction sought with a large enough effect; inconclusive = small, poorly fitted or top-dose-only effect, or another doubt; inactive = no such curve, though single readings can be large; an effect the other way counts as inactive or inconclusive; also: potency is read from the fitted curve at half-maximal effect; % is scaled to controls: 0 for no effect and ±100 for the full control effect; nearly all actives have a fitted effect of over 50% in size
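Enzyme and substrate buffer are dispensed first and compound is pin-transferred. ADP at 130 uM final then starts the reaction, which runs 45 min at room temperature. Detection reagent is added for 10 min before luminescence is imaged.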
LmPK inhibitor: qHTS Assay for Inhibitors of Leishmania Mexicana Pyruvate Kinase (LmPK); Q27686; purified LmPK, Kinase-Glo ATP luminescence, 1 h; 290,000 tested, 0.37% active; AID 1721, 2009; Potency, µM (series often up to 57.5 µM), for the others: at the top dose activity change, negative = inhibition, actives largely listed as inhibitors; active = well fitted curve in the direction sought with a large enough effect; inconclusive = small, poorly fitted or top-dose-only effect, or another doubt; inactive = no such curve, though single readings can be large; an effect the other way counts as inactive or inconclusive; also: potency is read from the fitted curve at half-maximal effect; % is scaled to controls: 0 for no effect and ±100 for the full control effect
Target sequence (Q27686 whole entry, looked up): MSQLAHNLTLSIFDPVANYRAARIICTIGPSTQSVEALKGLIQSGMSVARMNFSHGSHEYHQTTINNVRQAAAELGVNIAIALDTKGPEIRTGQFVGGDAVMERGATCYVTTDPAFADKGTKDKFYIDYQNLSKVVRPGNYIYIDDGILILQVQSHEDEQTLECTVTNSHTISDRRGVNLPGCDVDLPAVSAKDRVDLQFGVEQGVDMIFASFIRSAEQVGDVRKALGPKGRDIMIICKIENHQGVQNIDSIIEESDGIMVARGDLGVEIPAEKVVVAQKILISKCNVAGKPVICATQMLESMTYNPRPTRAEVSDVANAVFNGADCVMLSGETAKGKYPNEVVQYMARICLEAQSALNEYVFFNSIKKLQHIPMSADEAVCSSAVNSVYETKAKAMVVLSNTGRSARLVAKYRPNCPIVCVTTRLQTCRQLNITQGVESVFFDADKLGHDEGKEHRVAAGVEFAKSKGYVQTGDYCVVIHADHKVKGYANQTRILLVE
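In 50 mM imidazole pH 7.2 with 7 mM MgCl2, LmPK (0.1 nM) turned over PEP (0.5 mM) and ADP (0.1 mM) for 1 h at room temperature. Luciferase read-out of ATP.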
* = called active by the depositor. Shown is part of a subset that was picked to be rich in hits. Unless noted, calls follow the shape of the full dose curve.

Results for Cc1cc(C)nc(NC(=O)CSc2nc3ccccc3o2)n1 ?
NS1 inh: -9.1%; Cycloheximide cs: 51.3*; SARS PLP yeast: -10.6%; Shiga inhibitor: 57.8*; TbPYK inhibitor: -9.1%; LmPK inhibitor: -0.7%

Results for COc1ccc(-c2cc(C(=O)N3CCCCC3)c3ccccc3n2)cc1 ?
SARS PLP yeast: -13.1%; TbPYK inhibitor: 3.8%

What do the screens show for `CC(/C=C/C=C/c1ccccc1)=N/NC(=O)c1ccc2c(c1)OCCO2`?
NS1 inh: -0.9%; Cycloheximide cs: 31.2*; SARS PLP yeast: 0.2%; Shiga inhibitor: 63.0*; TbPYK inhibitor: -22.7%; LmPK inhibitor: -1.1%

How did Cc1ccccc1NC(=O)Cn1cc(S(=O)(=O)N2CCCC2)c(S(=O)(=O)N2CCCC2)c1 do in these assays?
TbPYK inhibitor: -6.4%

What do the screens show for `CC(C)(C)c1ccc(-c2ccc3c(c2)S(=O)(=O)c2ccccc2C3=O)cc1`?
TbPYK inhibitor: 2.9%

How did CCCC(=O)OCC(=O)Nc1ccc(N=Nc2ccccc2)cc1 do in these assays?
NS1 inh: -20.5%; Cycloheximide cs: 62.2*; SARS PLP yeast: -61.3%; Shiga inhibitor: 83.5*; TbPYK inhibitor: 2.8%; LmPK inhibitor: 0.8%

What do the screens show for `CCOC(=O)c1sc(-c2ccccc2)cc1NC(=O)Nc1ccc([N+](=O)[O-])cc1`?
NS1 inh: -9.6%; Cycloheximide cs: -1.9; SARS PLP yeast: -1.6%; Shiga inhibitor: -5.5; TbPYK inhibitor: 2.4%; LmPK inhibitor: 2.1%

Results for O=C(O)CC1(CC(=O)Nc2nccs2)CCCCC1 ?
TbPYK inhibitor: -1.4%

How did CCOc1ccc(/C=N/Nc2nc(C)cs2)c(O)c1 do in these assays?
NS1 inh: -9.3%; Cycloheximide cs: 49.1*; SARS PLP yeast: 1.1%; Shiga inhibitor: 57.8*; TbPYK inhibitor: -12.6%; LmPK inhibitor: -6.7%

How did COc1cc(CNc2ccc(N3CCN(C(C)=O)CC3)cc2)ccc1OCc1ccccc1 do in these assays?
NS1 inh: 8.9%; Cycloheximide cs: 23.3*; SARS PLP yeast: -2.7%; Shiga inhibitor: 51.6*; TbPYK inhibitor: -14.7%; LmPK inhibitor: 2.4%

What do the screens show for `O=C1CCCC2=C1C(c1cccs1)Nc1ccc3ncccc3c12` (centres undefined)?
NS1 inh: -6.1%; Cycloheximide cs: -5.5; SARS PLP yeast: 0.3%; Shiga inhibitor: 19.0; TbPYK inhibitor: -7.2%; LmPK inhibitor: -3.5%

Results for Cc1ccc(CC(=O)Nc2c(C(=O)N3CCN(c4ccccc4F)CC3)oc3ccccc23)cc1 ?
TbPYK inhibitor: -0.3%

What do the screens show for `Cc1ccc(NC(=O)c2ccc3c(c2)OCCO3)cc1C`?
NS1 inh: -64.5%; Cycloheximide cs: 14.7; SARS PLP yeast: -5.6%; Shiga inhibitor: 20.9; TbPYK inhibitor: 0.2%; LmPK inhibitor: -7.0%

How did Fc1ccccc1CSc1nnc(-c2cccnc2)o1 do in these assays?
Cycloheximide cs: 47.9*; SARS PLP yeast: -10.4%; Shiga inhibitor: 109.6*; TbPYK inhibitor: 5.8%; LmPK inhibitor: -0.6%

What do the screens show for `CCOC(=O)Cc1csc(SCC(=O)NC2CCS(=O)(=O)C2)n1` (centres undefined)?
SARS PLP yeast: -8.5%; TbPYK inhibitor: -7.4%

What do the screens show for `c1csc(-c2noc(CN3CCN4CCCC4C3)n2)c1` (centres undefined)?
NS1 inh: -2.2%; Cycloheximide cs: 20.9*; SARS PLP yeast: 0.6%; Shiga inhibitor: 47.0*; TbPYK inhibitor: -10.7%; LmPK inhibitor: 1.7%

Results for COc1ccc(Cl)cc1NC(=O)c1cc(=O)c2cc(C)cc(C)c2o1 ?
TbPYK inhibitor: 10.3%

What do the screens show for `COC(=O)c1ccc(OCC(O)CN2CCN(C(=O)c3ccco3)CC2)c(OC)c1` (centres undefined)?
NS1 inh: -3.2%; Cycloheximide cs: -5.8; SARS PLP yeast: -1.0%; Shiga inhibitor: 5.8; TbPYK inhibitor: 3.7%; LmPK inhibitor: -5.0%

What do the screens show for `COc1ccc(NC(=O)Nc2ccccc2C(N)=O)cc1`?
NS1 inh: -6.1%; Cycloheximide cs: 26.2*; SARS PLP yeast: -1.5%; Shiga inhibitor: 72.1; TbPYK inhibitor: -29.5%; LmPK inhibitor: 14.1µM*

How did CC(=O)OCOC(=O)CNc1ccccc1OCCOc1ccccc1NCC(=O)OCOC(C)=O do in these assays?
Cycloheximide cs: -10.3; Shiga inhibitor: -6.7

Results for CC(C)CN(C(=O)COC(=O)c1cccn1C)c1c(N)n(Cc2ccccc2)c(=O)[nH]c1=O ?
NS1 inh: 0.6%; Cycloheximide cs: 0.8; SARS PLP yeast: -2.4%; Shiga inhibitor: -4.0; TbPYK inhibitor: -6.0%; LmPK inhibitor: -5.9%

What do the screens show for `Oc1ccccc1-c1cc(-c2ccccc2)n[nH]1`?
SARS PLP yeast: -12.8%; TbPYK inhibitor: 2.2%

Results for O=C(NCCc1ccccc1)c1cc2sccc2n1Cc1ccccc1 ?
NS1 inh: 5.0%; Cycloheximide cs: 15.5; SARS PLP yeast: 2.0%; Shiga inhibitor: 18.5; TbPYK inhibitor: -3.2%; LmPK inhibitor: 0.0%

Results for CCN1CCN(C(=O)c2ccc3c(=O)n(CCc4ccccc4)c(=O)[nH]c3c2)CC1 ?
NS1 inh: 16.1%; Cycloheximide cs: 20.3*; SARS PLP yeast: 1.6%; Shiga inhibitor: 59.0*; TbPYK inhibitor: 4.1%; LmPK inhibitor: 2.1%

Results for Cc1ccccc1NC(=O)c1ccc([N+](=O)[O-])o1 ?
NS1 inh: -0.9%; Cycloheximide cs: 30.1*; SARS PLP yeast: -1.1%; Shiga inhibitor: 44.5*; TbPYK inhibitor: -0.2%; LmPK inhibitor: 1.4%

Results for O=C(CCc1nnc(CCc2ccccc2)o1)N1CCCC1c1nccs1 (centres undefined) ?
NS1 inh: -1.7%; Cycloheximide cs: 16.3*; SARS PLP yeast: -1.1%; Shiga inhibitor: 24.8; TbPYK inhibitor: 2.7%; LmPK inhibitor: 0.4%

Results for COc1ccccc1NC(=O)Nc1ccncc1 ?
Cycloheximide cs: -1.5; SARS PLP yeast: -4.0%; Shiga inhibitor: 34.0; TbPYK inhibitor: 2.5%; LmPK inhibitor: -9.3%

How did Fc1cc(Br)ccc1COc1ccc(-c2nnco2)cc1 do in these assays?
NS1 inh: 1.1%; Cycloheximide cs: 35.8*; SARS PLP yeast: 1.3%; Shiga inhibitor: 92.7*; TbPYK inhibitor: -5.0%; LmPK inhibitor: -1.4%

How did O=C1CSC(c2cccc(F)c2)N1c1c(F)cccc1F (centres undefined) do in these assays?
NS1 inh: -2.7%; Cycloheximide cs: 1.5; SARS PLP yeast: 1.1%; Shiga inhibitor: -6.5; TbPYK inhibitor: -3.1%; LmPK inhibitor: -5.2%

Results for COc1ccccc1CNS(=O)(=O)c1ccc(N2CCCC2)cc1Br ?
SARS PLP yeast: -13.0%; TbPYK inhibitor: 1.2%

Source: PubChem
